Experimental data reported in article PMC4336329 (PLoS ONE, 2015).
The campaign covered roughly 310,000 compounds. About 14,000 (4.5%) showed an effect of 50% or more. Effects have a minus sign here. The sample as a whole holds a higher share of strong results than the screen did.

The compounds below were run against human ether-à-go-go-related gene (hERG) potassium channel (human, UniProt Q12809) (assay: primary screen, population patch clamp on CHO cells stably expressing hERG; higher = less effect of the substance).
human ether-à-go-go-related gene (hERG) potassium channel, sequence (Q12809 whole entry, looked up): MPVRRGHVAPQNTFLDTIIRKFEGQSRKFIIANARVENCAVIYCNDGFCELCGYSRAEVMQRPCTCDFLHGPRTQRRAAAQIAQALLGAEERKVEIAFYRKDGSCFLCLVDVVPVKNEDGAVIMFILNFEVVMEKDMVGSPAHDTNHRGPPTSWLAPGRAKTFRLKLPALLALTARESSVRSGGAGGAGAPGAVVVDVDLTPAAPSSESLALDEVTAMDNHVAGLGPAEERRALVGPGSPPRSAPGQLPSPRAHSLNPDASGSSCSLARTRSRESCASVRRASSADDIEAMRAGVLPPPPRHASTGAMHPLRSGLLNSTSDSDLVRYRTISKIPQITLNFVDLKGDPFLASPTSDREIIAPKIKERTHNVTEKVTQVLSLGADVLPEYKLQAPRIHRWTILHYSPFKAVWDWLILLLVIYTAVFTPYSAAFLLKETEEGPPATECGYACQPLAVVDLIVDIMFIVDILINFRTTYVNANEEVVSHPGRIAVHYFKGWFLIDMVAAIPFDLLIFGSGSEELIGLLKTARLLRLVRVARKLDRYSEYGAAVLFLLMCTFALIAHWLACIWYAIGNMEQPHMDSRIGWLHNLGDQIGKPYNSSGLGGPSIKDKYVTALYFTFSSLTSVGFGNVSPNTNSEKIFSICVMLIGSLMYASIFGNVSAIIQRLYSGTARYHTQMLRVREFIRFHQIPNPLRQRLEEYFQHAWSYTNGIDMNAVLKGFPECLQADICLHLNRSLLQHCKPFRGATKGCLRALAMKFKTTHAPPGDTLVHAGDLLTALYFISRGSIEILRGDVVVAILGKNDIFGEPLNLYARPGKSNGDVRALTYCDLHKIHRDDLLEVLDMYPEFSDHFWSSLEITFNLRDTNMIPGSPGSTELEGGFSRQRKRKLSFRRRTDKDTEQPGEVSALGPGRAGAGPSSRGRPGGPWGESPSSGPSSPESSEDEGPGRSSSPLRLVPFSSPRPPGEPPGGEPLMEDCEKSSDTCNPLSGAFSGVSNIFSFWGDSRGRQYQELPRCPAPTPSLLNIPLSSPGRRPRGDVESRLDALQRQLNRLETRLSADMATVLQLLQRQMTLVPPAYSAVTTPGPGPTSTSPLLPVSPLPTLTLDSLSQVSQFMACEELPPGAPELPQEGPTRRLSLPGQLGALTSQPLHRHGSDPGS
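Also: peak tail current of the secondary pulse compared with the same well before compound.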

Row | Structure (SMILES) | hERG current change (%, negative = inhibition) at 10uM [%]
1 | O=C(NCc1ccccn1)c1cccc(NS(=O)(=O)c2ccc(Br)cc2)c1 | -19.8
2 | Cc1cc(OC(=O)c2cccc(Cl)c2)c([N+](=O)[O-])c(=O)[nH]1 | 19.9
3 | N#Cc1nc(-c2ccc(F)cc2)oc1N1CCCCC1 | 8.29
4 | O=C(c1ccc(OC2CCN(CCc3ccccc3)CC2)cc1)N1CCCC(CO)C1 (centres unmarked) | -12.4
5 | Cc1ccc(NC(=O)c2cc(S(=O)(=O)c3ccccc3)ccc2Cl)cc1 | -15.4
6 | N#Cc1ccccc1Oc1ccc(S(=O)(=O)N2CCCCC2)cn1 | -79.6
7 | O=C(CCCN1CCC(n2c(=O)[nH]c3ccccc32)CC1)c1ccc(F)cc1 | -73
8 | O=c1[nH]c2ccccc2n2c(C(F)(F)F)nnc12 | 14
9 | O=C(CSc1nnc(-c2cccs2)n1-c1ccccc1)NCc1ccco1 | -73
10 | COC(=O)c1ccc(CN2CCCC(CCC(=O)NCc3ccc(C)o3)C2)cc1 (centres unmarked) | -67.5
11 | Brc1ccc(C2=CSC3=NCCN23)cc1 | -29.5
12 | COc1ccc(CN2CCc3c([nH]c4ccccc34)C2)c(OC)c1C | -62.4
13 | CN1CCN(/N=C/c2nc(-c3ccccc3Cl)n3ccccc23)CC1 | -34.1
14 | CC(C)Oc1ccc(C(=O)O)cc1 | 16.5
15 | CC1CN(C(=O)c2ccc(CNS(=O)(=O)c3cccc(C(F)(F)F)c3)cc2)CC(C)O1 (centres unmarked) | 9.72
16 | CCOc1ccc2c(=O)c(Oc3ccccc3)c(C)oc2c1 | -6.41
17 | O=C(Nc1cccc2ccccc12)c1cnsn1 | 5.58
18 | COc1ccc(C(CNC(=O)c2ccc(Cl)s2)N2CCOCC2)cc1 (centres unmarked) | -18.2
19 | COc1cc(C(=O)NNC(=O)c2cc(S(=O)(=O)N(C)C)ccc2N2CCCC2)cc(OC)c1OC | 15.1
20 | CCCOC(=O)c1cccc(NC(=O)C(C)(C)C)c1 | 1.43
21 | Nc1c2c(nc3c1CCCC3)CCCC2.O=C(O)c1cc[nH]c(=O)c1 | -10.1
22 | CCCCn1c(N)c(N(CCOC)C(=O)CSCC(=O)Nc2cccc(C)c2)c(=O)[nH]c1=O | 11.5

Row | Structure (SMILES) | hERG current change (%, negative = inhibition) at 10uM [%]
23 | CC(=O)Oc1ccc(/C(C)=N\N2CCN(Cc3ccc(Cl)cc3)CC2)cc1 | -36.8
24 | N#Cc1c(NC(=O)CSc2nnc(-c3ccncc3)n2CC2CCCO2)sc2c1CCCC2 (centres unmarked) | -40.7
25 | CCOc1ccc(-n2c(SCc3nc(-c4ccc(C)cc4)no3)nnc2-c2ccncc2)cc1 | -73.2
26 | CCCn1c2ccccc2c2cnn(CC(=O)NC3CCCCC3C)c(=O)c21 (centres unmarked) | 11.7
27 | COc1ccc(C[C@H]2CN3C(=NC[C@@H]3Cc3ccc(O)cc3)N2C[C@H](C)NC(=O)CCC2CCCCC2)cc1 | -66.1
28 | CN1C(C(=O)NCc2ccccc2)CC2Cn3c(nc4cc5ccccc5cc43)C21 (centres unmarked) | -67.9
29 | CCc1ccc(-c2csc3ncn(Cc4ccc(C(=O)O)cc4)c(=O)c23)cc1 | 4.9
30 | CCCc1ccc(OCC(O)CN2CCN(C(=O)OCC)CC2)cc1.Cl (centres unmarked) | -52.2
31 | Cl.O=C(c1cc2ccccc2o1)N1CCN(Cc2ccccc2)CC1 | -32.6
32 | Cc1cc(C)nc(SCCc2ccncc2)n1.Cl | 9.82
33 | C=CCN(c1ccccc1)S(=O)(=O)c1cccc(C(=O)O)c1 | 16
34 | O=C(CN1CCCCCC1)Nc1ccc([N+](=O)[O-])cc1Br | 6.13
35 | O=C(COc1ccc(Br)cc1Cl)NC1CCN(Cc2ccccc2)CC1 | -67.3
36 | O=C(NCCCn1ccnc1)c1cc(S(=O)(=O)N2CCOCC2)ccc1F | 26.8
37 | CCCn1c(=N)c(C#N)cc2c(=O)n3ccccc3nc21 | -9.89
38 | COc1cc2nc(N(CCN(C)C)C(=O)c3ccc(S(=O)(=O)N(C)CC4CCCO4)cc3)sc2cc1OC.Cl (centres unmarked) | -9.01
39 | Clc1ccc2c(N3CCNCC3)ccnc2c1 | -41.9
40 | NC(=O)CCN1CCN(Cc2nc(C(c3ccccc3)c3ccccc3)no2)CC1 | -25.6
41 | Fc1ccc(-n2cc(CNCCc3cccnc3)c(-c3ccccc3Cl)n2)cc1 | -51.9
42 | CCOc1cccc(CN2CCC(CCC(=O)NC3CC3)CC2)c1O | -70.3
43 | Cn1c(SCC(=O)N2CCCCC2)nc2cccnc21 | 22.2
44 | CCN1CCN(c2nc(-c3cccs3)nc3ccccc23)CC1 | -70.8

Row | Structure (SMILES) | hERG current change (%, negative = inhibition) at 10uM [%]
45 | COc1ccc(/C=C/C(=O)Nc2ccccc2C(=O)NCC(c2ccc(OC)cc2)N(C)C)cc1 (centres unmarked) | -49.6
46 | CN(C)CCCn1c2c(c(SCC(=O)Nc3ccc4c(c3)OCO4)nc1=O)CCC2 | -10.7
47 | CC(=O)Nc1ccc(NC(=O)CSc2nnc(-c3ccco3)n2Cc2ccco2)cc1 | -1.79
48 | CC1(C)C(N(O)C(=O)Nc2ccc(Cl)cc2)N(c2ccc(Cl)cc2)C(=O)N1CC(=O)NN (centres unmarked) | -14.6
49 | O=C(CSc1nc2ccc(NC(=O)C3CCCCC3)cc2s1)NCC1CCCO1 (centres unmarked) | 2.42
50 | COc1ccccc1/C=N/NC(=O)c1ccc(Cn2nc([N+](=O)[O-])cc2C)cc1 | -12.7
51 | COc1ccc(/C=C/C(=O)NCC(=O)N/N=C/c2cccs2)cc1 | 0.0661
52 | CCN(CC(=O)NC(C)(C)C)C(=O)C(c1ccccc1)c1ccccc1 | 23.5
53 | COc1ccccc1OCCNC(=O)C(=O)c1c[nH]c2ccccc12 | 5.02
54 | COc1ccc(Br)cc1CN1CCN(C(=O)c2cccc(F)c2)CC1.O=C(O)C(=O)O | -39.2
55 | O=C(COC(=O)c1cc(Cl)ccc1[N+](=O)[O-])NCc1ccc(Cl)cc1Cl | -11.8
56 | O=C(c1ccc(OC2CCN(C/C=C/c3ccccc3)CC2)cc1)N1CCCCC1 | -53.1
57 | COC(=O)N/N=C(\C)c1ccc(C)c([N+](=O)[O-])c1 | -0.21
58 | OCC1(CC2CCCCO2)CCN(Cc2nc3ccccc3[nH]2)CC1 (centres unmarked) | 18
59 | O=C(CSc1ccccc1)Nc1nccs1 | -3.78
60 | CCOc1cc(CN2CCCCCC2)ccc1OC | -3.28
61 | CCCOc1ccc(-c2nc(=S)[nH][nH]2)cc1 | 20.1
62 | O=C(O)CC1(CC(=O)Nc2ccc(Cl)cc2C(=O)c2ccccc2)CCCC1 | 6.78
63 | O=C(Nc1ccc(-c2cn3ccccc3n2)cc1)c1ccco1 | -11.4
64 | Cc1ccc(C(=O)NC(=S)NCCCN2CCOCC2)cc1 | -7.43
65 | COc1ccc(CCNC(=S)N2CCN(S(=O)(=O)c3ccc(Cl)cc3)CC2)cc1 | 22
66 | CN1C(C(=O)NCc2ccccc2)CC2Cn3c(nc4ccccc43)C21 (centres unmarked) | -0.69

Row | Structure (SMILES) | hERG current change (%, negative = inhibition) at 10uM [%]
67 | CCOC(=O)c1cnn(CCOC(=O)c2ccc(F)cc2)c1NC(=O)c1ccc(F)cc1 | -19.4
68 | Cc1ccccc1CC1(CO)CCCN(Cc2ccccc2Cl)C1 (centres unmarked) | -25.6
69 | O=C1C(Cl)=C(N2CCOCC2)C(=O)N1c1ccc(Br)cc1 | 14.8
70 | Cc1nnc(SCC(=O)NC(=O)NCc2ccco2)n1Cc1ccccc1 | -6.26
71 | CCC(=O)Nc1c2c(nn1-c1ccc(OC)cc1)CS(=O)C2 (centres unmarked) | 9.94
72 | Cc1csc(=O)n1CC(=O)OC(C)C(=O)Nc1ccc(F)c(F)c1F (centres unmarked) | -4.29
73 | COc1ccc(-c2ccnc3c(C#N)cnn23)cc1 | 6.06
74 | Br.O=C1SC(SC(=Nc2ccccc2)Nc2ccccc2)C(=O)N1c1ccccc1 (centres unmarked) | 11.1
75 | CC(C)(C)c1ccc(OCC(O)CN2CCOCC2)cc1 (centres unmarked) | -3.19
76 | CCn1c(SCC(=O)Nc2ccc(F)cc2)nnc1C1CC1 | -0.652
77 | Br.CCCCCCCC1CC(CSC(=N)N)OC1=O (centres unmarked) | -44.2
78 | COc1ccc(OC)c(C2C(C(C)=O)=C(O)C(=O)N2CCN2CCOCC2)c1 (centres unmarked) | -6.92
79 | CC(CC(=O)NC1CCCCC1)S(=O)(=O)c1ccc2c(c1)CCN2C(=O)C1CC1 (centres unmarked) | 28.2
80 | CC(C)N1CC(C(=O)Nc2ccc(Br)c(Cl)c2)CC1=O (centres unmarked) | -2.34
81 | Cl.N=c1sccn1CC(=O)NCCc1ccc(Cl)cc1 | -26.3
82 | COc1cc2c(c(O)c1OC)C(=O)C(OC)CCC2 (centres unmarked) | -3.32
83 | O=C(O)CCSc1nc2ccccc2n1Cc1ccccc1 | 24.1
84 | Cc1ccc2c(c1)N(CCC(=O)NCCN1CCOCC1)C(=O)CO2 | -2.16
85 | Cc1ccc(C(=O)COC(=O)CCC(=O)NC2CCCCC2)cc1C | 14.8
86 | Cc1cc(NCCCn2ccnc2)n2nc(C)c(-c3ccccc3)c2n1 | -72.8
